Data: PubChem BioAssay AID1012 (Sanford-Burnham Center for Chemical Genomics, 2008)
In all, about 200,000 compounds went through this assay and about 520 (0.26%) were called active. This is one part of a sample in which actives are shown more often than they occur.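 The calls were made as follows: active = tissue-nonspecific alkaline phosphatase inhibition above about 50% at 20 µM in the single-dose screen (limit read from the data); inactive = the rest.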

Target: Alkaline phosphatase, tissue-nonspecific isozyme (Homo sapiens) (UniProt P05186)
Sequence (P05186 whole entry, looked up): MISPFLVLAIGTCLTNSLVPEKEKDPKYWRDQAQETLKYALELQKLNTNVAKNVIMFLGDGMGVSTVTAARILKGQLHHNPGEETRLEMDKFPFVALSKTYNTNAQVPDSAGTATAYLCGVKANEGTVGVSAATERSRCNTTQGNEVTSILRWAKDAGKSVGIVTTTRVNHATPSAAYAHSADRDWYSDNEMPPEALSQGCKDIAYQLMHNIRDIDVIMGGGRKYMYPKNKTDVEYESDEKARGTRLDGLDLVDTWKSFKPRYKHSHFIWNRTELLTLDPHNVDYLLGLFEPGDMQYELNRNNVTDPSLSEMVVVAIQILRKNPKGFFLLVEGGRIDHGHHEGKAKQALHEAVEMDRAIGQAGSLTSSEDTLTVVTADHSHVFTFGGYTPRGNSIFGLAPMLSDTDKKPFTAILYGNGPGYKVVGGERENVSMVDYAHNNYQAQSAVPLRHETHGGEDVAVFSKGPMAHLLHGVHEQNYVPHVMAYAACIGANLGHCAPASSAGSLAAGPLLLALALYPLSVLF
Test: human TNAP enzyme inhibitors, primary screen, biochemical, luminescent, no phosphate acceptor, uHTS (AID 1012);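 also: 0% = DMSO negative control and 100% = EDTA positive control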
Conditions: purified TNAP, CDP-star luminescence, 30 min; at 20 µM; hits give high values

inhibition, active:
S=c1[nH]nc2c3c4c(sc3ncn12)CCCC4 58%
Cc1ccnc2nc(C(=O)Nc3nnc(-c4ccccc4)o3)nn12 52.3%
COc1ccccc1-c1nc(SC)n[nH]1 63.7%
CCN(CCn1cccn1)Cc1cn[nH]c1-c1ccc(OC)cc1F 58.9%
Cc1n[nH]c(C)c1S(=O)(=O)N1CCCC(C(=O)NCC2COc3ccccc3O2)C1 (configuration not stated) 51.6%
O=C(C(=O)N1CCc2ccccc2C1)c1c[nH]c2ccccc12 61%
CCOc1ccc(C(c2c(C)[nH][nH]c2=O)c2c(C)[nH][nH]c2=O)cc1OCC 58.2%
NS(=O)(=O)c1ccc(NC(=S)NC(=O)c2cccc(Br)c2)cc1 57.3%
Cc1c(CCO)sc[n+]1CC(=O)OC12CC3CC(CC(C3)C1)C2 55.5%
CC(C)C1N=C2c3ccccc3N=C(SCC(=O)c3ccc(O)c(O)c3)N2C1=O (configuration not stated) 93.7%

inhibition, inactive:
O=C(Cn1c(N2CCN(C/C=C/c3ccccc3)CC2)nc2ccccc21)c1ccccc1 5.4%
O=C(NCc1ccc(F)cc1)C(c1ccccc1)N(C(=O)c1csnn1)C1CC1 (configuration not stated) -11.9%
COCc1[nH]nc2c1C(C1C=CCCC1)C(C#N)=C(N)O2 (configuration not stated) 14.2%
COc1cc(N/C=C2\CC(=O)NC(C)=C2C#N)cc(OC)c1OC -1.1%
COc1ccc(Cl)cc1NC(=O)[C@@H]1CCCN1C(=O)c1cccs1 -0.4%
CC(=O)c1cnc(-c2ccccc2)s1 -4%
Cc1ccccc1C(=O)Nc1ccc(N2CCCCCC2)cc1 -10.8%
COc1ccc(/C=N/NC(=O)c2ccncc2)cc1CN1CCCc2ccccc21 -28.5%
Cc1ccc(/C=N\n2c(-c3ccccc3)n[nH]c2=S)s1 29%
Cc1ccnc(NC(=O)c2ccc(Cl)c([N+](=O)[O-])c2)c1 -11.1%
O=C(CN1CCSCC1)N/N=C/c1ccc(Cl)cc1 -4.4%
Cc1ccc(CN2CCN(Cc3cn(C)nc3-c3ccccc3)CC2CCO)o1 (configuration not stated) -8.9%
COC1=CCC2([N+](=O)[O-])CN(CC(=O)O)CC1([N+](=O)[O-])C2 (configuration not stated) -11.9%
Cc1cc(C)c(C#N)c(SCC(=O)NN2CC(=O)N(c3ccccc3F)CC2=O)n1 -6.4%
CCCc1nc(SCC(=O)Nc2ccc(S(=O)(=O)N(C)C)cc2)c2ccccc2n1 17.6%
CC(C)CNC(=S)Nc1ccc(F)cc1 -5.6%
O=C(OCc1nc2ccccc2[nH]1)C1CCCCC1 -36%
CC(C)(C)C1CCC(=NNC(=O)c2ccc(Br)o2)CC1 (configuration not stated) 4.2%
CCCC(=O)Nc1nnc(-c2ccccc2)o1 -7.1%
NNC(=O)c1ccc(Cl)cc1Cl -3.9%
C=CCNC(=O)COC(=O)CNC(=O)c1cc(Cl)cc([N+](=O)[O-])c1 6.8%
COc1cc2c3c(c1)/C(=C1/SC(=S)NC1=O)C(=O)N3C(C)(C)C=C2C 21.4%
O=C(Nc1nnc(Cc2ccccc2)s1)c1cnccn1 -2.7%
COc1cc2[nH]c(=O)n(Cc3ccc(C(=O)NC4CCN(Cc5ccccc5)CC4)cc3)c(=O)c2cc1OC 1.5%
Clc1ccc(-c2ncc3ccccn23)c(Cl)c1 -7.2%
COc1ccc(C2=NN(c3ccccc3)C(c3cccs3)C2)cc1 (configuration not stated) -20.3%
CCCCC(CC(C)O)c1n[nH]c(=S)n1-c1ccccc1 (configuration not stated) -23.2%
O=C(NCCc1ccccc1)C1CCC(Cn2c(=O)c3ccccc3n(Cc3cccnc3)c2=O)CC1 (configuration not stated) -0.3%
CC(NC(=O)C(=O)N/N=C/c1ccc(Cl)cc1)c1ccccc1 (configuration not stated) 3.3%
CCOC(=O)NC(=O)C(=CNc1cccc(OC)c1)C(=O)NC(=O)OCC -10.1%
c1ccc2c(NC3C4CC5CC(C4)CC3C5)nc(N3CCOCC3)nc2c1 (configuration not stated) -15.9%
Cc1cc(OCC(=O)NC2CCN(C)CC2)ccc1[N+](=O)[O-] -25.3%
COc1ccc(N2C(=O)CNC2=S)cc1 -13.2%
CN(C)C(CNC(=O)c1ccc(S(=O)(=O)NCc2ccco2)cc1)c1ccccc1 (configuration not stated) 7.7%
COc1ccccc1NC(=O)C1=C(C)Nc2nc3ccccc3n2C1c1cccs1 (configuration not stated) -6.2%
CC(O)CNCCOc1cccc(Oc2ccccc2)c1 (configuration not stated) -10.9%
N/C(=N\OC(=O)c1ccc2c(c1)OCO2)c1ccc(Br)cc1 -7%
CN(C)C(=O)c1nc2ccc(Cl)cn2c1CN1CCN(c2ncccn2)CC1 -12.2%
O=Cc1ccc(Oc2cccc(C(F)(F)F)c2)nc1 -8.3%
CC(=O)NCC(=O)N1CCCC(C(=O)c2ccc3c4c(cccc24)CC3)C1 (configuration not stated) -8.9%
CCCc1[nH]nc2c1C(c1ccc(Br)s1)C(C#N)=C(N)O2 (configuration not stated) 1.9%
CC1CN(/C=C/C(=O)C(F)(F)F)CC(C)O1 (configuration not stated) -8.2%
COC(=O)C1=CN(Cc2ccc(OC)c(OC)c2)C=C(C(=O)OC)C1c1cccs1 -7.4%
Cc1ccc(NC(=O)C2CCCN(S(=O)(=O)c3c(C)noc3C)C2)c(C)c1 (configuration not stated) -3.2%
COc1ccc(C(=O)Nc2cccc(S(C)(=O)=O)c2)cc1 -11%
Cc1[nH][nH]c(=O)c1C(c1ccc(-c2ccc(Cl)cc2)o1)c1c(C)[nH][nH]c1=O -57.7%
S=c1[nH]nc(-c2cccs2)n1/N=C/c1cccs1 36.2%
O=C(COC(=O)/C=C/c1cn(-c2ccccc2)nc1-c1cccnc1)Nc1ccc(Cl)cc1Cl -8.8%
N#C/C=C(/c1ccc(F)cc1)N1CCOCC1 -8.3%
Cc1ccc(S(=O)(=O)N2CCN(C(=O)c3cccs3)CC2)cc1 -7.6%
CCCCN(C)c1ccc([N+](=O)[O-])cc1 13.3%
COc1ccc(-c2[nH]ncc2CN(C)Cc2c(C)n[nH]c2C)c(OC)c1 -8.9%
Cc1cc(=O)oc(C)c1C(=O)NCCN(C)Cc1ccccc1 -6.1%
CCN(CCn1cccn1)Cc1nc(-c2ccc(C(=O)OC)cc2)no1 2.4%
Cc1cc2c(cc1C)[n+](C)cn2CC(O)COCC1CC=CCC1 (configuration not stated) -9.6%
COc1ccc(/C=C2\SC(=N)N(c3ccc(F)cc3)C2=O)cc1 -8%
CCn1c(CNS(=O)(=O)c2ccc(Cl)cc2)n[nH]c1=S 24.7%
CCN(c1ccccc1)S(=O)(=O)c1ccc(N)cc1 -17.8%
CC(=O)NC(=S)NNC(=O)c1ccc(Br)cc1 -155%
CC(=O)N1C(C)c2ccccc2C(C)(C)CC12CCCCC2 (configuration not stated) 2.5%
Nc1ncnc(Nc2cccc(Cl)c2Cl)n1 -2.3%
COc1ccc(NS(=O)(=O)c2cc(NC(=O)/C=C/c3cc(OC)c(OC)c(OC)c3)ccc2N2CCCCC2)cc1 -3.9%
COc1ccc(N2CCN(c3ccc([N+](=O)[O-])nc3)CC2)cc1 -7.2%
COCCNC(=O)NC(=O)COC(=O)C1(c2ccc(Cl)cc2)CC1 -9.9%
COc1ccc(N2C(=O)CC(Nc3ccc(F)cc3)C2=O)c([N+](=O)[O-])c1 (configuration not stated) -5.2%
O=C(COC(=O)c1cnccn1)Nc1cccc2ccccc12 -10%
CC(C)CCC(C)NC(=O)c1ccc2nccnc2c1 (configuration not stated) -12.5%
COc1ccc(-c2[nH]ncc2CN(Cc2nccn2C)C(C)C)cc1F -9.7%
Cc1ccc(C(=O)NC(=S)Nc2ccc3[nH]c(=O)[nH]c3c2)cc1C -9.4%
O=C(NC(=S)Nc1ccc(S(=O)(=O)Nc2ncccn2)cc1)c1cccc(Br)c1 5.9%
CN(Cc1cc2cc(F)ccc2[nH]1)Cc1nc(-c2cnccn2)no1 -8.7%
CC(=O)Nc1ccc(C(=O)CSc2nc3ccc(C)cc3[nH]2)cc1 -33.5%
CN(C)CCCN1C(=O)CSC1c1ccc([N+](=O)[O-])cc1 (configuration not stated) -4.5%
CC(C)(C)C(=O)N1CCC[C@@]1(CO)C(=O)O -10.8%
CC(C)(C)OC(=O)N1CCC(NC(=O)c2[nH]cnc2C(=O)N[C@@H](Cc2ccccc2)C(=O)OCc2ccccc2)CC1 -3.5%
COCCn1c(N)c(N(Cc2ccccc2)C(=O)C2CCCCC2)c(=O)[nH]c1=O -0.9%
O=C(Cc1c[nH]c2ccccc12)N/N=C/c1cccc(F)c1 -1%
CCN1CCN(C(=O)c2ccc(CN(c3ccc(C)c(C)c3)S(C)(=O)=O)cc2)CC1 -5.1%
Cn1cccc1/C=C1\SC(=O)N(CC(=O)Nc2ccc(F)cc2)C1=O -0.3%
CC1CCN(CC(=O)c2c[nH]c3ccccc23)CC1 -9.1%
O=C(c1ccc(OC2CCN(Cc3ccccn3)CC2)cc1)N1CCCCCC1 -6%
O=C(O)CCn1c(SCc2cc(=O)n3ccccc3n2)nc2ccsc2c1=O -2.2%
